Data on 21 molecules can be found in PubChem BioAssay (EPA / NIEHS).

Active and inactive are the calls of the source. How the source made its calls: active means hit-call score of the fitted dose curve at least 0.9, where 1 is the maximum; inactive means score below 0.9.

Experiment [1] in a line: APR_HepG2_CellCycleArrest_24hr: Apredica 24-hour HepG2 Assay for Cell Cycle Arrest (AID 2282905).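 Further: cell cycle arrest scored as ratio of 2N to 4N nuclear DNA content.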 Conditions: imaging, actives raise or lower the signal. The method in brief: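 Step one: dose HepG2 with test compounds, 0.39–200 uM, 0.5% DMSO, 24 hr. Step two: fix, permeabilize, stain nuclei with Hoechst 33342. Step three: image six fields per well at 20x, quantify DNA content, fit bidirectionally relative to DMSO.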

Experiment [2] is described as follows: APR_HepG2_NuclearSize_24hr: Apredica 24-hour HepG2 Assay for Nuclear Size (AID 2282907). Conditions: high-content imaging, actives raise or lower the signal. The method in brief:
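After fixation and permeabilization, 24-hr-treated HepG2 cells were stained with Hoechst 33342 and imaged on an ArrayScan (20x). Doses spanned 0.39–200 uM in duplicate. Nuclear diameter changes in either direction were fitted relative to 0.5% DMSO controls.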

A short description of experiment [3]: APR_HepG2_CellLoss_24hr: Apredica 24-hour HepG2 Assay for Cell Loss (AID 2282908).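 On AC50: fit in both directions so a hit may be cell loss or gain.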 The note with it: high-content imaging. In a few lines:
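Duplicate wells received compound at ten concentrations (0.39–200 uM; final DMSO 0.5% v/v). After fixation with formaldehyde, nuclei stained with Hoechst 33342 were imaged at 20x. Loss or gain of cell count was fitted relative to DMSO controls.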

A short description of experiment [4]: APR_HepG2_MicrotubuleCSK_24hr: Apredica 24-hour HepG2 Assay for Microtubule CSK Stabilty (AID 2282909). Conditions: HepG2 microtubule cytoskeleton imaging, actives raise or lower the signal. The method in brief:
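Microtubule stability is scored from tubulin immunofluorescence in fixed HepG2 cells imaged at 20x. Cells receive ten compound concentrations up to 200 uM for 24 h; taxol and DMSO serve as positive and negative controls.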

A short description of experiment [5]: APR_HepG2_MitoticArrest_24hr: Apredica 24-hour HepG2 Assay for Mitotic Arrest (AID 2282910). Conditions: high-content imaging, actives raise or lower the signal. The method in brief: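 High-content imaging of fixed HepG2 cells labeled with Hoechst 33342 and anti-phospho-histone H3, after 24 h treatment. Ten concentrations 0.39 to 200 uM in duplicate, final DMSO 0.5%; changes fitted both directions relative to DMSO.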

A short description of experiment [6]: APR_HepG2_MitoMembPot_24hr: Apredica 24-hour HepG2 Assay for Mitochondrial Membrane Potential (AID 2282911). The note with it: imaging, actives raise or lower the signal. In a few lines:
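Human hepatoma HepG2 cultures received ten compound concentrations up to 200 uM for 24 hr. Membrane-potential dye signal, captured by automated fluorescence microscopy, was scored for gain or loss against DMSO controls.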

Experiment [7] is described as follows: APR_HepG2_MitoMass_24hr: Apredica 24-hour HepG2 Assay for Mitochondrial Mass (AID 2282912). Conditions: high-content imaging, actives raise or lower the signal. In a few lines:
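Readout: fluorescence of MitoTracker Red CMXRos (250 nM, added 30 min pre-fixation) in fixed HepG2 cells imaged by HCS. Exposure lasted 24 hr at 0.39–200 uM; increases and decreases were both fitted relative to DMSO.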

Experiment [8] in a line: APR_HepG2_p53Act_24hr: Apredica 24-hour HepG2 Assay for p53 Activation (AID 2282913).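 Further: p53 protein immunofluorescence averaged per cell in HepG2 with Hoechst nuclei.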 The note with it: high-content imaging, actives raise or lower the signal. The method in brief:
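Automated fluorescence imaging quantifies p53 immunostaining in HepG2 cells after a 24 hr exposure (0.39–200 uM, duplicate, 0.5% DMSO). Nuclei are located by Hoechst 33342 staining.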

Experiment [9] in a line: APR_HepG2_CellCycleArrest_72hr: Apredica 72-hour HepG2 Assay for Cell Cycle Arrest (AID 2282914). Conditions: high-content imaging, actives raise or lower the signal. In a few lines:
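Cell cycle arrest in HepG2 was scored from nuclear DNA content after 72 hr compound treatment (0.39–200 uM). Activity, either gain or loss, was fitted against the DMSO baseline.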

A short description of experiment [10]: APR_HepG2_CellLoss_72hr: Apredica 72-hour HepG2 Assay for Cell Loss (AID 2282915). Conditions: high-content imaging. The method in brief: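 Cell number comes from Hoechst 33342-labelled nuclei, imaged at 20x after 3.7% formaldehyde fixation. Dosing was 0.39–200 uM, ten concentrations in duplicate, 0.5% DMSO final, for 72 h. Bidirectional fit relative to DMSO baseline.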

For orientation: AC50 means the concentration giving half of the maximal activity seen.

For `Cc1ccc(N)cc1O`, the molecule was classed as inactive in [1], in experiment [2], in [3], in experiment [4], in [5] and in [7]. For the same molecule, the molecule was called inactive in experiment [8] and in experiment [9]. The AC50 in experiment [6] was 0.917 µM (active); in experiment [10] it was 10.5 µM (active).
`CNCc1ccc(NC(=O)c2c[nH]c3c2C(=O)CCC3)cc1`: the outcome in experiment [1], in experiment [2], in [3], in [5], in [6] and in experiment [7] was inactive. Besides, the outcome in experiment [8] and in experiment [9] was inactive. Further, in [10], the AC50 is 73.7 µM (active).
As to `CCOC(=O)COc1ccc2c(c1)CC(NCC(O)c1cccc(Cl)c1)CC2` (configuration not stated), the molecule was called inactive in [1], in [2], in experiment [4], in experiment [6] and in [9]. Also, the AC50 in [3] is 84.4 µM (active); in [5], 28.7 µM (active); in experiment [7], 41.5 µM (active); in [8] it was 30.6 µM (active); in experiment [10], 71.4 µM (active).
For `CCCCCCCCCCCCCCCO`, the results for the half-maximal activity concentration (AC50) in [1], in [9] and in experiment [10] were 107 µM (active), 110 µM (active) and 93.8 µM (active), respectively. The call in experiment [2], in experiment [3], in [5], in [6], in experiment [7] and in [8] was inactive.
On to `O=C1CCCCCN1`, for which the molecule was called inactive in [1], in experiment [2], in experiment [3], in experiment [4], in [5] and in experiment [6]. Further, the call in experiment [7], in [8], in [9] and in experiment [10] was inactive.
For the molecule `On1ccccc1=S`, the outcome in [1], in [2], in experiment [3], in [4], in experiment [5] and in [6] was inactive. Besides, the call in [7] was inactive. Further, the results for the AC50 in experiment [8], in [9] and in experiment [10] were 19.6 µM (active), 8.36 µM (active) and 5.34 µM (active), respectively.
Consider `Cc1ccc(O)cc1`, for which the molecule was classed as inactive in experiment [1], in [2], in [3], in [4], in experiment [5] and in [6]. The molecule was classed as inactive in experiment [7], in experiment [8], in experiment [9] and in experiment [10].
Consider `CCNc1ccccc1`, for which the outcome in [1], in experiment [2], in experiment [3], in [4], in [5] and in [6] was inactive. For the same molecule, the molecule was classed as inactive in [7], in [8], in [9] and in experiment [10].
On to `COC(=O)c1c(Cl)c(Cl)c(C(=O)OC)c(Cl)c1Cl`, for which the molecule was called inactive in experiment [1], in experiment [2], in [3], in experiment [4], in [5] and in experiment [6]. The molecule was classed as inactive in [7], in experiment [8], in experiment [9] and in experiment [10].
With `C[C@](N)(Cc1ccc(O)c(O)c1)C(=O)O`, the outcome in [1], in experiment [2], in experiment [3], in [4], in [5] and in experiment [6] was inactive. The molecule was classed as inactive in experiment [7], in [8], in experiment [9] and in experiment [10].
Turning to `NC(=O)NO`, the molecule was classed as inactive in [1], in experiment [2], in experiment [3], in experiment [5], in [6] and in experiment [7]. Also, the molecule was called inactive in [8], in experiment [9] and in experiment [10].
`Nc1nc2ncc(CNc3ccc(C(=O)N[C@@H](CCC(=O)O)C(=O)O)cc3)nc2c(=O)[nH]1`: the call in [1], in [2], in experiment [3], in experiment [5], in [6] and in experiment [7] was inactive. The call in experiment [8], in experiment [9] and in experiment [10] was inactive.
For the molecule `O=C(CCCCCCCCc1cccnc1)N1CCC(C=C(c2ccccc2)c2ccccc2)CC1`, the result in experiment [1], in experiment [2], in [3], in experiment [4], in [5] and in [6] was inactive. The outcome in experiment [7], in experiment [8], in experiment [9] and in experiment [10] was inactive.
For `COc1ccc(/C=C/S(=O)(=O)NC(=O)c2ccc(C)cc2Cl)cc1`, the AC50 is 102 µM (active) in experiment [1], 14.7 µM (active) in [6] and 57.3 µM (active) in [10]. The call in experiment [2], in experiment [3], in [4], in experiment [5], in experiment [7] and in [8] was inactive. The call in experiment [9] was inactive.
Take `Cc1ccc(S(=O)(=O)O)cc1C`: the molecule was classed as inactive in experiment [1], in [2], in experiment [3], in experiment [4], in [5] and in experiment [6]. Also, the call in experiment [7], in experiment [8] and in experiment [9] was inactive. Further, the AC50 in experiment [10] is 0.0391 µM (active).
On to `CC(C)=CCCC(C)CCO` (configuration not stated), for which the outcome in [1], in experiment [2], in experiment [3], in experiment [4], in experiment [5] and in experiment [6] was inactive. The result in [7] and in [8] was inactive. Moreover, the AC50 was 0.0388 µM (active) in experiment [9] and 0.0391 µM (active) in experiment [10].
`Cn1cnc([N+](=O)[O-])c1Sc1ncnc2nc[nH]c12`: the molecule was classed as inactive in [1], in experiment [2], in experiment [3], in [4], in experiment [5] and in experiment [6]. The molecule was classed as inactive in experiment [7], in experiment [8] and in [9]. Further, the AC50 in experiment [10] was 44.8 µM (active).
For the molecule `CCOCCO`, the outcome in experiment [1], in experiment [2], in experiment [3], in experiment [5], in experiment [6] and in experiment [7] was inactive. For the same molecule, the molecule was classed as inactive in [8], in [9] and in experiment [10].
Consider `CCN(C(=O)c1cc(C)cc(OC[C@H](C)Nc2ccncc2)c1)C(C)C`, for which the call in [1], in [2], in [3], in [5], in experiment [6] and in [7] was inactive. The result in [8], in experiment [9] and in experiment [10] was inactive.
For the molecule `O=C(O)c1cccc(Oc2ccccc2)c1`, the call in experiment [1], in experiment [2], in experiment [3], in experiment [5], in [6] and in experiment [7] was inactive. For the same molecule, the molecule was called inactive in [8], in experiment [9] and in experiment [10].
On to `CCCCCCCCCCCCc1ccccc1`, for which the outcome in [1], in [2], in [3], in experiment [5], in experiment [6] and in experiment [7] was inactive. The call in [8], in experiment [9] and in experiment [10] was inactive.
